KB-V1 cytotox – kills drug-selected multidrug resistant KB-V1 cells | KB-V1 MDR cells viability, CellTiter-Glo, 72 h | Potency, µM (series often up to 46.1 µM), most hits filed as cytotoxic | hit rate 3.4% among 400,000 | AID 1347076; note: nearly all actives have a fitted effect of over 60% in size
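KB-V1, DMEM (no phenol red) + 10% FBS; cpd pin-transferred, titration series; 72 h, 37 degrees C; CellTiter-Glo, luminescence. Data normalized, curve-fit.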
MCF10A rereplic – inducers of DNA re-replication in MCF 10A breast cells. MCF 10A DNA re-replication, Hoechst nuclear intensity, 48 h. Potency, µM (doses to about 46.1 µM), usual class: activators. hit rate 2.9% among 350,000; note: nearly all actives have a fitted effect of over 50% in size
HT1080-NT tox – kills 2HG-producing HT-1080-NT fibrosarcoma cells; HT-1080-NT fibrosarcoma viability, CellTiter-Glo ATP luminescence, 48 h; Potency, µM (doses to about 46.1 µM), hits mostly cytotoxic; hit rate 1.6% among 360,000; AID 686970;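 note: NT is the 2HG producing partner of a matched IDH1 knockdown line; nearly all actives have a fitted effect of over 55% in size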
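Viability by CellTiter-Glo luminescence after 48 h compound exposure at 37C of HT-1080-NT cells (750/well, RPMI, 5% FBS). % activity scaled between DMSO wells and medium-only wells, then curve-fitted and categorized by curve class.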
SW480 rerep – induces DNA re-replication in SW480 colon adenocarcinoma cells | SW480 DNA re-replication, Hoechst DNA content imaging, 48 h | Potency, µM (doses to about 46.1 µM), usual class: activators | hit rate 1.8% among 340,000 | AID 624297; note: nearly all actives have a fitted effect of over 55% in size
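Treated cells incubate 48 hr (37 C, 5% CO2), are stained 40 min with Hoechst, and nuclear fluorescence is enumerated; a rise in nuclei with high DNA signal marks re-replication.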
HT1080 IDH1KD tx – toxicity to HT-1080 IDH1 knockdown cells (counter line) | Potency, µM (doses to about 46.1 µM), usual class: cytotoxic | hit rate 2% among 360,000 | HT-1080 IDH1 knockdown viability, ATP luminescence, 48 h
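Knockdown cells (IDH1KD HT-1080) received compounds 2 h after plating at 750 cells/well and were kept 48 h at 37 °C in 5% FBS RPMI. A CellTiter-Glo luminescence read gave % activity for curve fitting.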
KB-3-1 tox – kills parental KB-3-1 adenocarcinoma cells. KB-3-1 viability, CellTiter-Glo ATP luminescence, 72 h. Potency, µM (highest dose often 46.1 µM), usual class: cytotoxic. hit rate 1.4% among 400,000. AID 1347075; note: nearly all actives have a fitted effect of over 60% in size
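KB-3-1 parental drug-naive adenocarcinoma cells in DMEM/10% FBS, incubated 72 h at 37 C with pin-transferred compounds across a concentration series. Viability by CellTiter-Glo luminescence; concentration-response curves fitted after normalization.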
Numbers stand for hits; 0 = inactive; ? = inconclusive; - = no result shown; ! = repeats disagree; [ ] = another dose, or the depositor's remark. In the library only some 8% were active in any assay of this set; here they are far more common. Calls come from the whole dose curve; as a rule, active = well fitted curve in the direction sought with a large enough effect; inconclusive = small, poorly fitted or top-dose-only effect, or another doubt; inactive = no such curve, though single readings can be large; an effect the other way counts as inactive or inconclusive.

SMILES | KB-V1 cytotox | MCF10A rereplic | HT1080-NT tox | SW480 rerep | HT1080 IDH1KD tx | KB-3-1 tox
CCOC(=O)Cc1csc(NC(=O)CSc2nnc(-c3ccncc3)o2)n1 | 0 | 0 | 0 | 15µM | 0 | 0
CC(=O)N1CCN(Cc2nc3cc(NC(=O)Cn4nc(C)c5ccccc5c4=O)ccc3n2C)CC1 | 0 | 0 | 0 | 0 | 0 | 0
CCCCn1c(N)c(N(CCOC)C(=O)COC(=O)COc2cc(C)ccc2Cl)c(=O)[nH]c1=O | 0 | 0 | 0 | 0 | 0 | 0
O=C(Nc1nc2c(s1)CCCC2)c1cccnc1 | ? | 0 | 0[9.24 µM] | 0 | 0 | 0
CC(C)(C)c1ccc(C(=O)N2CCC2(C)C(=O)Nc2ccc3[nH]ncc3c2)cc1 (stereo not drawn) | 0 | - | 0 | - | ? | 0
Cc1ccc(NC(=O)COC(=O)CC2CC3CCC2C3)cc1S(=O)(=O)N1CCOCC1 (stereo not drawn) | 0 | 0 | 0 | 0 | 0 | 0
CC1(C(=O)NS(=O)(=O)c2ccccc2)CCN1C(=O)c1cccc2ccccc12 (stereo not drawn) | 0 | - | ? | - | ? | 0
CCOC(=O)Cn1c(COc2ccccc2OC)[n+](C)c2ccccc21 | 0 | 0 | 0 | ? | 0 | 0
Cc1ccccc1N(C(=O)Cc1c[nH]c2ccccc12)C(C(=O)NC1CCCCC1)c1ccco1 (stereo not drawn) | ? | ? | ? | 0 | ? | 0
COc1ccc(C2=Nn3c(nnc3-c3ccncc3)SC2)cc1OC | 0 | ? | ? | 16.4µM | ? | ?
O=C(NC1CCCC1)C(c1ccncc1)N(CCCN1CCOCC1)C(=O)c1ccc(-c2ccccc2)[nH]1 (stereo not drawn) | 0 | 0 | 0 | 0 | 0 | 0
CC(C)(C)C(=O)NC(=S)NNC(=O)C(c1ccccc1)c1ccccc1 | ? | 0 | 18.4µM | ? | 11.6µM | ?
C[C@H](O)[C@@H]1CN2CCc3c([nH]c4ccc(-c5ccc6c(c5)OCO6)cc34)[C@@H]2C[C@@H]1N(C)C(=O)Nc1cc(Cl)cc(Cl)c1 | ? | - | 9.2µM | - | 7.31µM | 13µM
COc1ccc(CCNC(=O)c2cc(-c3ccco3)on2)cc1OC | 18µM | 0 | 0 | 5.8µM | 0 | 9.2µM
Oc1c(C(c2cccs2)N2CCN(c3cccc(Cl)c3)CC2)sc2ncnn12 (stereo not drawn) | 0 | 0 | 0 | 0 | 0 | 0
O=C(Nc1cccc2ccccc12)c1ccc2sc([C@@H]3O[C@H](CO)[C@@H](O)[C@H]3O)nc2c1 | 0 | - | 0 | - | 0 | 0
COc1cc(CNCc2ccccn2)ccc1OCC(=O)NC1CCCCC1 | 21µM | 0 | 0 | 0 | 0 | 0
Cc1cc[n+](CC(=O)c2ccc(NC(=O)c3ccccc3)cc2)cc1 | 0 | 1.3µM | 0 | 0 | 0 | ?
CCc1nnc2n1N=C(c1ccc(OC)cc1)CS2 | 16.4µM | 0 | ? | ? | ? | 23.1µM
COc1ccc(OC)c(C(=O)c2coc3ccc(O)cc23)c1 | 10.3µM | ? | ? | ? | ? | ?
COc1ccc(NC(=O)CSc2nnc(Cc3cccn3C)n2CCc2ccccc2)cc1OC | 14.6µM | 0 | 0 | 0 | 0 | 0
COc1cccc2c3c(c(C)nc12)CCN3c1ccccc1 | ? | 0 | ? | 0 | ? | 0
COC(=O)NC(=C(Cl)Cl)S(=O)(=O)c1ccccc1 | 18µM | 7.3µM | 0 | ? | 0 | 16µM
CC(=O)N(CCC1(C(C)C)CCOC(C)(C)C1)Cc1ccco1 (stereo not drawn) | 11.6µM | 0 | 0 | 0 | 0 | 0
COc1cc(NC(=O)c2nccn2C)cc(C(=O)Nc2cccc(C(F)(F)F)c2)c1 | 4.1µM! | 0 | ? | ? | ? | 0
SMILES | KB-V1 cytotox | MCF10A rereplic | HT1080-NT tox | SW480 rerep | HT1080 IDH1KD tx | KB-3-1 tox
O=C(CN1C(=O)c2ccccc2S1(=O)=O)NC1CCCCCC1 | ? | 0 | ? | 0 | 0 | 0
Cc1nc2sccn2c(=O)c1S(=O)(=O)N1CCN(c2cccc(C(F)(F)F)c2)CC1 | 0 | 0 | 0 | 0 | 0 | 0
CCSc1nnc2c(n1)OC=Nc1ccc(Br)cc1-2 | 0 | 0 | 0 | 0 | 0 | 0
COc1ccc(NC(=O)C2Cc3c(-c4cccc(C(C)=O)c4)ccnc3O2)cc1 (stereo not drawn) | ? | - | ? | - | 1.8µM | 4.1µM
CS(=O)(=O)c1ccc(C(=O)N(Cc2ccccc2)c2ccccc2)cc1 | ? | 0 | 0 | 0 | 0 | 0
CCOC(=O)c1cc(-c2csc(Nc3c(C)cc(C)cc3C)n2)on1 | ? | ? | ? | 0[9.22 µM] | ? | ?
COc1ccc(/C(O)=C/c2nc3ccccc3n(-c3ccccc3)c2=O)cc1 | 0 | 8.2µM | 0 | ? | 0 | 0
O=C(NCc1ccco1)c1ccc2c(c1)N(Cc1ccc(Cl)cc1)C(=O)c1ccccc1S2=O (stereo not drawn) | 0 | - | - | - | - | 0

Assay outcomes deposited in PubChem by National Center for Advancing Translational Sciences (NCATS).
